Source: PubChem
Pf Dd2 growth: Plasmodium falciparum Dd2 growth inhibition; hit rate 4.3% among 120,000; P. falciparum Dd2 growth, SYBR Green, 72 h; Potency, µM (doses to about 28.9 µM), inactives show top-dose activity, negative = inhibition, most hits filed as inhibitors; active means well fitted inhibition curve with a large enough effect;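 further: plate controls were DMSO vehicle for no effect and reference drug for full effect; nearly all actives have a fitted effect of over 65% in size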
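Infected erythrocytes (Dd2, 0.3% parasitemia, 2.5% hematocrit final) are added to compound in RPMI-1640/Albumax II medium, grown 72 h at 37C in low oxygen, then lysed with saponin/Triton-X containing SYBR Green and read by fluorescence.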
Numbers without * were called inactive; i = inactive; [ ] = dose if it differs, or a comment. Only a selection was taken, and hits are over-represented in it overall. Potency means the concentration at half of the fitted maximal effect.

SMILES	Pf Dd2 growth
CNC(=O)[C@@H]1CN(C(=O)Cn2nc(C(F)(F)F)cc2C)C[C@H]1CO	-6%
CCn1ncc(C(=O)N2CCCn3ccnc3C2c2cnn(C)c2)c1C (centres undefined)	6%
COc1ccc(OC)c(NC(=O)c2sc3nc4c(cc3c2N)CCCCCC4)c1	12%
COCCOCC(=O)N1CC(c2nnc(-c3ccncc3)o2)C2(CCOCC2)C1 (centres undefined)	19%
CCC(=O)N1CCN(C2CCN(CCc3ccccc3)C2=O)CC1 (centres undefined)	i
COc1ccc(CNC(=O)c2cc3cn(C(C)C)cc3s2)cc1	i
COc1cc(OC)c(C(=O)N2CCOCC(CO)C2)cc1OC (centres undefined)	4%
Cc1cc(-c2nc(C3CCOC3)no2)c2ccccc2n1 (centres undefined)	1%
COc1cccc(-c2nn(C)c3sc(C(=O)NCc4cc(OC)ccc4OC)cc23)c1	-16%
Cc1ccc(/C=C/c2onc(C)c2S(=O)(=O)N2CCC(C(=O)N3CCC(N(C)C(C)C)CC3)CC2)cc1	10µM*
CNC(=O)[C@@H]1C[C@@H](n2cc(CNC(=O)Nc3ccc(C)c(Cl)c3)nn2)CN1	-9%
COc1ccc2c(c1)nc1n2[C@@H](CNC2CCOCC2)COC1	3%[44.1 µM]
CN1C(=O)c2cccn2CC1C(=O)NCc1ccco1 (centres undefined)	-5%
CC(=O)c1cc(CN(CCc2ccccc2)CC2CCCN(C)C2)cs1 (centres undefined)	13µM*
O=C(c1cc2ccccc2[nH]1)N1CCN(c2cc(-c3ccccc3)[nH]n2)CC1	i
Cc1cc(F)ccc1NC(=O)c1sc2nc(-c3cccs3)ccc2c1N	-6%
O=C(NCc1ccco1)N1CCc2nc3cc(-c4ccccc4Cl)[nH]n3c(=O)c2C1	i[5.79 µM]
Cc1cc(C)c(CNC(=O)c2nc(-c3ccccc3)cc3[nH]ccc23)c(=O)[nH]1	-1%[44.1 µM]
CCOc1cc(-c2noc(-c3ncn4c3COC(c3ccc(OC)cc3)C4)n2)ccc1OC (centres undefined)	2.5µM*
O=C(c1ccccn1)N1CCCCCC1c1nnc(-c2ccccc2)o1 (centres undefined)	i
COc1ccccc1NC(=O)Cn1c(N2CCC(C)CC2)nc(C)cc1=O	-5%
Cc1ncc(S(C)(=O)=O)c(NCCn2nc(C)nc2C)n1	23%
COCCN1Cc2ccc(NCC(C)C)nc2C(C)(C(=O)NCc2cccnc2)C1 (centres undefined)	-17%[44.1 µM]
CCn1ncc(CN2CCCN(S(C)(=O)=O)C(c3ccccc3)CC(=O)NCC2)c1C (centres undefined)	-12%
N#Cc1ccc(C(=O)Nc2cccc(-c3nnc4n3CCCC4)c2)cc1	1.3µM*
SMILES	Pf Dd2 growth
Cc1ccc(C)c(Cn2c(-c3ccc(F)cc3)nc(C)c(CCO)c2=O)c1	i
OCC1(CN2CCCC2)CCN(Cc2ccc(Cl)cc2F)CC1	i
Cc1noc(C)c1[S+](=O)([O-])N1CCC(c2nn(-c3ccccc3)c(=O)[nH]2)CC1	-17%
CCOc1ccccc1CN1CCC2(CCN(C(=O)c3ccc(C)cc3)CC2)Oc2ccccc21	-3%
Cc1nc(-c2ccc(C)c(S(=O)(=O)N3CCC(C(=O)Nc4ccc(Cl)cc4)CC3)c2)no1	11µM*
Cc1ccc(C(=O)N2[C@@H]3CC[C@H]2CC(NC(=O)c2cnc(C)cn2)C3)c(C)c1 (some centres undefined)	2%
Cc1ccc(-c2nnc(Nc3ccc(O)cc3)c3ccccc23)cc1S(=O)(=O)NCC1CCCO1 (centres undefined)	5µM*
O=C1CCN(S(=O)(=O)c2ccccc2)CCCN(Cc2ccccc2)CCN1	8.9µM*
CCOc1ccc(CNCc2c(C(=O)O)n(Cc3ccc(C)cc3)c3cc(C)ccc23)cc1	-2%
O=C(Cn1nc2n(c1=O)CCCCC2)N1CCCc2ccccc21	-16%
CN1C(=O)CS(=O)(=O)C12CCNCC2	2%
C[C@]1(CO)[C@H]2Cc3sc(NC(=O)c4c(F)cccc4F)nc3[C@@H](CC(=O)O)[C@]2(C)CC[C@H]1O	-4%
CN1CCC2(CC1)CN(C(=O)CCc1ccccc1)Cc1ccccc1O2	1µM*
Cc1ccc(C)c(OCCn2cc(C(=O)c3ccco3)c3ccccc32)c1	1µM*
Cc1ccc(-c2nc(C(=O)NC(C)c3ccccc3)no2)cc1 (centres undefined)	i
Cn1cccc1CN1CCC2(CC(c3cccc(C(F)(F)F)c3)=NO2)C1 (centres undefined)	8%
O=C(c1cn(C/C=C/c2ccccc2)nn1)N1CCN(c2cccc(Cl)c2)CC1	-3%
CC(C)c1noc([C@@H]2C[C@H]3C(=O)NCCCCCCN(C(=O)CC4CCCCC4)[C@H]3C2)n1	i
